Assay results published in article PMC4336329 (PLoS ONE, 2015).
Out of some 310,000 compounds screened, about 14,000 (4.5%) showed an effect of 50% or more. Effects have a minus sign here. The sample as a whole holds a higher share of strong results than the screen did.

target: human ether-à-go-go-related gene (hERG) potassium channel (human, UniProt Q12809); test: primary screen, population patch clamp on CHO cells stably expressing hERG; higher = less effect of the substance
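Also: peak tail current of the secondary pulse compared with the same well before compound.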

Chain of human ether-à-go-go-related gene (hERG) potassium channel (Q12809 whole entry, looked up): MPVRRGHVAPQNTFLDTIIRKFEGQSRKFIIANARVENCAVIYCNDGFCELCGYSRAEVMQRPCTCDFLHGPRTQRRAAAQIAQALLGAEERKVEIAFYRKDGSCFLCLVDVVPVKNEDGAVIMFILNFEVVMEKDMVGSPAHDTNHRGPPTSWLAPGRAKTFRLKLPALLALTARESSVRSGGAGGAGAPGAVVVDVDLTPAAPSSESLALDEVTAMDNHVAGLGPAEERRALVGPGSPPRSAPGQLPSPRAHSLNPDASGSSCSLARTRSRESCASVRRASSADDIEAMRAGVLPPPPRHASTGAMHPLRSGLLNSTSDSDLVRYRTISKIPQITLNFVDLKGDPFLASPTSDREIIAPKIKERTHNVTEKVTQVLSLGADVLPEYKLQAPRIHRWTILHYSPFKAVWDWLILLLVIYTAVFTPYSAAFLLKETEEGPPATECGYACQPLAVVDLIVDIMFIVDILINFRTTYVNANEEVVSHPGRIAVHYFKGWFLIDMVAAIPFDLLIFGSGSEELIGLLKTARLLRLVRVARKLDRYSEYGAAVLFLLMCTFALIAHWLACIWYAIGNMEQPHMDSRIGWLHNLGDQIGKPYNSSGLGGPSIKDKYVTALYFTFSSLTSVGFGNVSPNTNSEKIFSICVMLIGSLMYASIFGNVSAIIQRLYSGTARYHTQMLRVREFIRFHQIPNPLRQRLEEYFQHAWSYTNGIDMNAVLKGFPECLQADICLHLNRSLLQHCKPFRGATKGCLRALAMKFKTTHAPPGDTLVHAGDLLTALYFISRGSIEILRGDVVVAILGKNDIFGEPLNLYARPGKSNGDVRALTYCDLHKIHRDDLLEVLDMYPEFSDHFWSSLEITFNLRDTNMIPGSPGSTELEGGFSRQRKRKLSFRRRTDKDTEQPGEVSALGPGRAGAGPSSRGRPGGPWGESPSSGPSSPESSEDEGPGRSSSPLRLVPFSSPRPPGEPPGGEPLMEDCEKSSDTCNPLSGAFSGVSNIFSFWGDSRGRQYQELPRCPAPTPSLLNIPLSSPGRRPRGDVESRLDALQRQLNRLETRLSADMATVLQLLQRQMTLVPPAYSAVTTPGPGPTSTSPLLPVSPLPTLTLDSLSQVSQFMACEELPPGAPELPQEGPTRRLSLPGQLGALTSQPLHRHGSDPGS

SMILES	hERG current change (%, negative = inhibition) at 10uM [%]
O=[N+]([O-])c1cc(/C=N/O)ccc1Oc1ccccc1Cl	-16
Oc1ccc2ccccc2c1C=Nc1ccc(N2CCOCC2)cc1	3.04
CC[n+]1c(/C=C/N(C)c2ccccc2)sc2ccc(Cl)cc21.[O-][Cl+3]([O-])([O-])[O-]	-62.6
CCCCCCC1CC(C)(/C(C)=N/NC(N)=O)OC1=O (stereo not shown)	-50.1
C=C(C)C1CC=C(CN2CCC(O)CC2)CC1 (stereo not shown)	-6.28
Nc1cc(Nc2ccccc2)c2nonc2c1[N+](=O)[O-]	16.3
CCn1ccnc1[C@@H]1C[C@H]2CN(Cc3cccc(Cl)c3)C(=O)[C@]23CCCN13	-39.3
CC(C1CC2CCC1C2)N1CC(O)=C(c2nc3ccccc3[nH]2)C1=N (stereo not shown)	-17.9
O/N=C/C1=C(Cl)c2ccccc2CC1	-4.9
Cc1ccc(C(=O)Nc2ccc(S(=O)(=O)Nc3ncccn3)cc2)cc1[N+](=O)[O-]	13.4
CN1CCN(Cc2c(C(=O)N/N=C/c3cccc(Br)c3)nnn2-c2nonc2N)CC1	-74.8
CCN(CCCNC(=O)CCC(=O)N1CCOc2ccccc21)Cc1ccccc1	-62.5
CC(=O)NC1C(OCc2ccccc2)OC2COC(C)(C)OC2C1O (stereo not shown)	18.3
CC(C)(C)n1cnc2cc(NCc3ccc(Br)cc3)ccc21	-69.2
Cc1ccc(NC(=O)C(=O)NCCN2CCN(S(C)(=O)=O)CC2)cc1C	0.0768
Cc1ccc(C2CC(=O)N(c3ccc(F)cc3)C3=C2C(=O)CCC3)cc1 (stereo not shown)	0.885
CCOc1ccc(CNCCN2CCCC2)cc1.O=C(O)C(=O)O	-63.9
CC(=O)Oc1ccc2oc(-c3ccccc3)c(C(N)=O)c2c1	-14.1
CN(C)C1=NCCN1CCC1CCCC1	1.87
CCOC(=O)N1CCN(S(=O)(=O)Cc2ccccc2)CC1	15.5
CCCCCC1CC(CC(=O)Nc2nncs2)C(=O)O1 (stereo not shown)	-8.91
CCOc1cccc(CN2CCCC(C(=O)c3cccc(C(F)(F)F)c3)C2)c1O (stereo not shown)	-67.9

SMILES	hERG current change (%, negative = inhibition) at 10uM [%]
CN(C)CCCn1c(SCC(=O)N2c3ccccc3Sc3ccccc32)nc2ccccc2c1=O	-39.5
O=C(NC(=O)c1ccccc1)OCC1CCCN2CCCCC12 (stereo not shown)	-56.7
Cc1ccc(-n2c(=O)[nH]cc(C(=O)Nc3ccc4c(c3)OCCO4)c2=O)cc1	18.3
COc1ccccc1C1CC(c2cccs2)=Nc2ccccc2S1 (stereo not shown)	14.4
Cc1c(NC(=S)Nc2ccccc2C(F)(F)F)cccc1[N+](=O)[O-]	8.27
Cc1onc(-c2ccccc2)c1C(=O)N1CCN(S(=O)(=O)c2ccc3c(c2)OCCO3)CC1	-17.2
Fc1cccc(Cl)c1-c1nnc2ccc3ccccc3n12	10.3
O=C(Cn1ncc2c1-c1ccccc1OC2)N1CCN(Cc2ccccc2)CC1	-68.5
Cc1cccc(OCC(O)Cn2ccnc2C)c1 (stereo not shown)	-9.12
Cc1ccc(-c2c(C#N)c(N)nc3c2CCCCC3)o1	-5.84
O=C(N/N=C/c1coc2ccccc2c1=O)c1ccccc1	10.6
O=C(N/N=C/c1cn(-c2ccccc2)nc1-c1cccnc1)c1ccc(F)cc1	-41.3
Cl.O=C(CN1CCCCC1)c1ccc2c(c1)OCO2	-4.7
Cc1ccc(-n2nc3c(=O)n(C(C)C(=O)NCc4ccc(Cl)cc4)nc(C)c3c2C)cc1 (stereo not shown)	-63.5
ClCCCc1cn(C[C@H]2CC[C@@H]([C@@H]3CC[C@H](Cn4cc(CCCCl)nn4)O3)O2)nn1	-33.6
O=C(Nc1cc([N+](=O)[O-])ccc1Cl)C1CC1	14.1
O=C(NCC(c1cccs1)N1CCOCC1)C1CCN(S(=O)(=O)c2c(Cl)cccc2Cl)CC1 (stereo not shown)	-27.3
CCCc1noc2c1/C(=N\O)CC(CC(C)SCC)C2 (stereo not shown)	-11.1
O=C([C@H](O)c1ccccc1)N1CCC[C@H]1CO	8.33
O=[N+]([O-])c1ccc(N2CCNCC2)c(Cl)c1	-6.48
COc1ccccc1C(=O)Nc1ccc2c(c1)CCCN2C(=O)c1ccccc1	-39.8
